Assay results published in the supplement of paper PMC10412459.

System: K562 SF3B1 K700E vs K562 SF3B1 WT
Assay: surviving fraction ratio K562 SF3B1 K700E / K562 SF3B1 WT (each relative to DMSO); higher = less selective killing of SF3B1 K700E cells
Conditions: 5 days
Procedure: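 Drug-sensitivity screen of an in-house 80-compound library in isogenic K562 SF3B1 K700E versus SF3B1 WT cells. 250 cells/well in 384-well plates were exposed 24 h after seeding to 0.5-1000 nM compound for 5 days, and viability was read by CellTiter-Glo. Surviving fraction is relative to DMSO, and the value is the ratio of surviving fraction in K700E to WT cells; the paper calls ratio <0.6 with P<0.01 selective.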

Compound | surviving fraction ratio K562 SF3B1 K700E / K562 SF3B1 WT (0.5nM) | surviving fraction ratio K562 SF3B1 K700E / K562 SF3B1 WT (1nM) | surviving fraction ratio K562 SF3B1 K700E / K562 SF3B1 WT (5nM) | surviving fraction ratio K562 SF3B1 K700E / K562 SF3B1 WT (10nM) | surviving fraction ratio K562 SF3B1 K700E / K562 SF3B1 WT (50nM) | surviving fraction ratio K562 SF3B1 K700E / K562 SF3B1 WT (100nM) | surviving fraction ratio K562 SF3B1 K700E / K562 SF3B1 WT (500nM) | surviving fraction ratio K562 SF3B1 K700E / K562 SF3B1 WT (1000nM)
Cn1c(=O)n(-c2ccc(C(C)(C)C#N)cc2)c2c3cc(-c4cnc5ccccc5c4)ccc3ncc21 | 0.991 | 0.985 | 0.8 | 0.854 | 0.811 | 0.838 | 1.28 | 1.45
O=C(NOCC1CC1)c1ccc(F)c(F)c1Nc1ccc(I)cc1Cl | 1.29 | 0.978 | 1.08 | 0.818 | 1.3 | 0.822 | 0.921 | 0.944
CNC(=O)c1ccc(N2C(=S)N(c3ccc(C#N)c(C(F)(F)F)c3)C(=O)C2(C)C)cc1F | 0.896 | 0.933 | 0.864 | 1.07 | 0.871 | 0.847 | 0.769 | 0.98
Oc1ccc(/C=C/c2cc(O)cc(O)c2)cc1 [resveratrol] | 0.896 | 0.898 | 0.856 | 0.905 | 1 | 1.24 | 0.916 | 1.28
Nc1ncn([C@H]2C[C@H](O)[C@@H](CO)O2)c(=O)n1 [decitabine] | 0.733 | 0.724 | 0.773 | 0.665 | 0.964 | 0.894 | 1.13 | 1.36
